From PubChem
Only some compounds are listed: those with a hit (about 0.97% of all), similar ones and a draw of the others.
Epigenetic reg: epigenetic control regulation, reporter derepression. murine LDR cells, GFP reporter derepression, 30 h. Potency, µM (titrated, usually from 53.9 µM), inactives show at the highest dose GFP activation, hits mostly activators. 280,000 tested, 0.2% active; also: potency is read from the fitted curve at half-maximal effect; % of control where 0% means no effect; nearly all actives have a fitted effect of over 60% in size
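Murine LDR cells bearing a silenced CMV-driven GFP reporter were exposed to compound for 30 h at 37 C. After PBS washes, GFP-positive cells (20-120 um objects) counted by laser-scanning microplate cytometry.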
pAkt inh: inhibitors of Akt phosphorylation. Neuro2A IGF-stimulated pAkt S473 HTRF, 20 min; stronger effect = lower value. activity change, % for hits at 50 µM. 360,000 tested, 0.32% active; in the data active = activity change below about -80%; inconclusive = mostly about -51% to -80%; also: % is scaled to controls: 0 for no effect and ±100 for the full control effect
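Neuro2A cells (4,500/well, DMEM with 0.5% FBS) were treated with compound at a single 50 µM final concentration, stimulated with 6 nM IGF for 20 min at 37 °C, and lysed. Phospho-Akt Ser473 was read by HTRF as 665/615 ratio ×10^4.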
MmCpn inh: inhibitors of Methanococcus maripaludis chaperonin TRiC (MmCpn); purified Mm-Cpn ATPase, ADP Transcreener TR-FRET; Potency, µM (titrated, usually from 76.9 µM), for inactives: top-dose activity, negative = inhibition, hits mostly inhibitors; 330,000 tested, 0.031% active; also: potency is read from the fitted curve at half-maximal effect; % is scaled to controls: 0 for no effect and ±100 for the full control effect; nearly all actives have a fitted effect of over 80% in size
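Reaction buffer contained 30 mM Tris pH 7.4, 100 mM KCl, 5 mM MgCl2 and 1 mM DTT. Mm-CPN (25 nM final) hydrolysed 10 uM ATP over 30 min at 37°C; ADP was read by HTRF.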
uPA surface inh: blocks generation of uPA at the cell surface | AID 540303 | 330,000 tested, 0.31% active | cell surface uPA generation assay, qHTS | Potency, µM (titrated, usually from 38.3 µM), for inactives: at the highest dose activity change, negative = inhibition, hits mostly inhibitors; active = well fitted inhibition curve with a large enough effect; inconclusive = small, poorly fitted or top-dose-only effect; inactive = no such curve, though single readings can be large or run the other way; tested in mouse RAW 264.7 cells; also: potency is read from the fitted curve at half-maximal effect; % is scaled to controls: 0 for no effect and ±100 for the full control effect; nearly all actives have a fitted effect of over 55% in size
MBNL1 CUG block: MBNL1-poly(CUG) RNA binding inhibition. TR-FRET MBNL1-His/biotin-(CUG)12 binding, 665/545 ratio. Potency, µM (highest dose often 57.5 µM), for inactives: at the highest dose activity change, negative = inhibition, most hits filed as inhibitors. 280,000 tested, 0.036% active. AID 2675; active = well fitted inhibition curve with a large enough effect in the signal ratio, with a control signal flat, not every such curve was filed as active; inconclusive = small, poorly fitted or top-dose-only effect, or effect the other way, or a change in a side signal; inactive = no such curve, though single readings can be large or run the other way; the % refers to the signal ratio; also: potency is read from the fitted curve at half-maximal effect; % is scaled to controls: 0 for no effect and ±100 for the full control effect
Target sequence (Q9NR56 whole entry, looked up): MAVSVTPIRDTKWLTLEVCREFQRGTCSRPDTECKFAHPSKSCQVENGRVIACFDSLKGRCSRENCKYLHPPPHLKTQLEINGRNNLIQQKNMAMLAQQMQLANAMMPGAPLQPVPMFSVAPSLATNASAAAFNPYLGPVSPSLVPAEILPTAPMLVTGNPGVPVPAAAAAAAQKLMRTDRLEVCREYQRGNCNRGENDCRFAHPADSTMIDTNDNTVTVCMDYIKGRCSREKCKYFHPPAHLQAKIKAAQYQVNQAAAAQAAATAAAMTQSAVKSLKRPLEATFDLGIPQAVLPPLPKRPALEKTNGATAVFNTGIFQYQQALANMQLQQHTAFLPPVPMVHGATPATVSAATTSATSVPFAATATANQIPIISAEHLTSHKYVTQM
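Compound titration spanned 92 nM–58 uM against the MBNL1-His/biotin-(CUG)12 complex. After 60 min at room temperature with 5 nM streptavidin-XL665 and 0.055 ng/ul terbium anti-His, ratiometric 665/545 nm emission (Ex 340 nm) normalized to controls.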
CCT modulator: cytosolic chaperonin activity modulation; purified chaperonin ATPase assay, HTRF ADP detection, 30 min; activity change, % (no concentration beside the values), hits read low; 360,000 tested, 0.3% active; AID 651819; in the data active = activity change below about -30%; also: % is scaled to controls: 0 for no effect and ±100 for the full control effect
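Enzyme 40 or 20 nM (batch-dependent) in Tris pH 7.4/KCl/MgCl2/DTT; cpd 76 uM single point; ATP 10 uM; 30 min 37 °C; Transcreener ADP HTRF detection, 30 min RT; ratio 665/615.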
* = called active by the depositor; i = inactive; ? = inconclusive; . = not tested or not shown; [ ] = another dose, or the depositor's remark. Unless noted, calls follow the shape of the dose curve; as a rule, active = well fitted curve in the direction sought with a large enough effect; inconclusive = small, poorly fitted or top-dose-only effect, or another doubt; inactive = no such curve, though single readings can be large; an effect the other way counts as inactive or inconclusive.

SMILES	Epigenetic reg	pAkt inh	MmCpn inh	uPA surface inh	MBNL1 CUG block	CCT modulator
COc1cc(CO)cc(-c2cc(CO)cc(OC)c2OC)c1OC	3%	-107%*	0%	0%	-2%	-3
N#C/C(=C\c1ccc(O)c(O)c1)C(=O)N1CCc2ccccc21	.	i	2%	3.5µM*	.	1
CC(NC(=O)COC(=O)/C=C/c1ccc2c(c1)OCO2)c1ccccc1 (stereo not given)	.	i	1%	-15%	.	-3
Cn1ccnc1SCC(=O)NC12CC3CC(CC(C3)C1)C2	-3%	i	-5%	-5%	-4%	-1
O=C(Cn1ncc2c3ccccc3n(Cc3ccccc3)c2c1=O)NCCN1CCOCC1	.	i	1%	-15%	-1%	-34*
O=C(c1cccc(Br)c1)N1CCN(c2ccc(N3CCOCC3)nn2)CC1	.	i	0%	-16%	.	-1
CC(C)(C)C(=O)c1sc2nc(-c3cccs3)cc(C(F)(F)F)c2c1N	11µM*	i	1%	-2%	27%	3
CN(C)c1ccc(-c2[nH][nH]c(=O)c2NC(=O)c2ccccn2)cc1	.	i	.	.	.	-36*
Cc1cccc(C)c1OCC(=O)Nc1ccccc1C(F)(F)F	-5%	i	1%	-6%	-1%	-38*
CC(C)C(=O)Nc1cccc(C(=O)Nc2ccccc2C(=O)O)c1	1%	-114%*	1%	-7%	13%	0
O=C(COC(=O)/C=C/c1ccc(OC(F)F)cc1)NC(=O)NC1CCCCC1	.	i	-2%	7%	.	-3
CC1(CCc2ccccc2)NC(=O)N(Cc2nnc(-c3ccccc3Br)o2)C1=O (stereo not given)	-1%	-108%*	-2%	4%	-10%	-3
O=C(Nc1ccc(Oc2cccc(C(F)(F)F)c2)nc1)c1ccco1	-1%	i	2%	-7%	.	1
O=C(CC1=NC2(CCCC2)Cc2ccccc21)N1CCOCC1	0%	i	0%	1%	5%	-4
CC(=O)Nc1ccc(S(=O)(=O)N2c3ccc(F)cc3CCC2C)cc1 (stereo not given)	.	i	.	4.5µM*	.	-2
Cc1ccc(N2C(=O)CC(Sc3nc(C)cc(C)n3)C2=O)cc1 (stereo not given)	.	i	1%	5µM*	3%	-2
COCCCn1c(=S)[nH]c2ncccc2c1=O	-1%	-122%*	0%	-3%	-13%	-1
CC(C)(C)n1nnnc1CN1CCN(C2CCCC2)CC1	0%	-103%*	0%	4%	-8%	1
O=C(NCCC1=CCCCC1)C(c1ccccc1)c1ccccc1	0%	-117%*	0%	-3%	-11%	1
CCn1ccc(C(=O)NC2=C(C#N)CCC2)n1	6%	-115%*	0%	5%	-1%	0
Cn1nccc1NC(=O)Nc1cccc([N+](=O)[O-])c1	-2%	i	-8%	-3%	?	0
Cc1ccc(CNC(=O)c2cnc(N3CCCCC3)c3ccccc23)cc1	0%	.	.	.	.	.
N#CNC(=Nc1cccc(F)c1)SCc1ccccc1F	0%	i	-8%	13µM*	.	0
CCOC(=O)Cc1c(C)c2c(C)[nH]nc2oc1=O	0%	i	-1%	4%	-6%	2
CC(C)(C)Cc1nnc(NC(=O)c2ccco2)s1	.	i	-1%	-20%	-9%	-76*
SMILES	Epigenetic reg	pAkt inh	MmCpn inh	uPA surface inh	MBNL1 CUG block	CCT modulator
CC(C)Oc1ccc(C(=O)Nc2c3c(nn2C(C)(C)C)CS(=O)(=O)C3)cc1	.	i	-1%	2%	-7%	3
C/C(=N\NC(=O)C(C)Oc1ccc([N+](=O)[O-])cc1)c1ccccn1 (stereo not given)	16µM*	i	1%	.	10%	-3
CCCCNC(=O)C1CCN(S(=O)(=O)c2cc(Br)cc3c2N(C(=O)CC)CC3)CC1	-2%	.	.	.	.	.
COc1ccc(N2CCN(C(=O)CSc3nnc(-c4cc5ccccc5cc4O)n3C)CC2)cc1	-4%	i	-7%	.	20%	0
COc1ccc(CNC(=O)c2cc(-c3ccc(OC)c(OC)c3)on2)cc1	-14%	i	-1%	.	8%	0
O=C(O)c1ccccc1S(=O)(=O)CC(=O)N1CCCCC1	.	i	0%	5%	-4%	0
O=C(N/N=C/c1ccccn1)c1ccc([N+](=O)[O-])cc1Cl	.	i	-13%	2%	?	1
CCOC(=O)N1CCN(Cc2nc3cc(NC(=O)c4ccccc4Cl)ccc3n2C(C)C)CC1	2%	.	.	.	.	.
C[C@@H]1C=CCC(=O)OC[C@H](C)C(=O)OC[C@H]2O[C@H]1C=C[C@@H]2O	0%[10.1 µM]	.	.	.	.	.
O=C(COC(=O)/C=C/c1ccc(OC(F)F)cc1)NC1CCCC1	.	i	-1%	0%	.	-117*
Cc1ccc2c(CC(=O)N(Cc3ccc(N(C)C)cc3)Cc3ccco3)coc2c1C	-2%	.	.	.	.	.
O=C(Cn1cc(C(F)(F)F)ccc1=O)N/N=C/c1ccc(O)cc1	-2%	i	4%	-4%	3%	-39*
CCN1C(=O)N[C@@H](c2cccc(F)c2)C(C(=O)OC)=C1C	.	i	.	4%	.	-40*
CCCN(CC(=O)Nc1ccccc1C)C(=O)C1CC(=O)N(c2ccc(CC)cc2)C1 (stereo not given)	.	i	-1%	4%	.	0
COCCn1nnnc1C(c1ccc2ncccc2c1)N1CCN(c2ccccc2F)CC1 (stereo not given)	0%	-104%*	-13%	-14%	-9%	2
COc1ccc(N2CCN(C(=O)CN(c3cccc(OC)c3)S(=O)(=O)c3ccccc3)CC2)cc1	.	i	1%	20%	-4%	-2
Cc1cc(C)cc(OCC(=O)OC(C)C(=O)Nc2c(C)n(C)n(-c3ccccc3)c2=O)c1 (stereo not given)	.	i	-1%	1%	.	-1
CC(C)(C)c1ccc(C(=O)Nc2cccc(S(=O)(=O)NC3=NCCC3)c2)cc1	.	i	0%	4µM*	.	0
CC1CC(C)CN(C(=O)c2cc3ccccc3o2)C1 (stereo not given)	.	i	2%	1%	.	-1
COc1cccc2cc(-c3nc4ccc(C)cc4[nH]3)c(=O)oc12	1%	.	.	.	.	.
CCN1/C(=C/C=C/c2oc3ccc4ccccc4c3[n+]2CC)Oc2ccc3ccccc3c21	0.13µM*	i	0%	-20%	10%	1
